In the supplement of paper PMC10037445:
In all, about 2,900 compounds were measured (“NF-kB SEAP reporter activity, fold change vs agonist alone”: median about 0.99, highest 2% from about 2.6 on). What follows is part of a selection rich in the highest values, with near analogues and random picks from the rest.

Legend:
[1] = system: RAW-Dual; assay: NF-kB SEAP reporter activity, fold change vs agonist alone; cytotoxicity flag (confluency mask): not cytotoxic; higher = enhanced NF-kB activity
How it was run: (§1)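 RAW-Dual macrophages were seeded in DMEM at 50,000 cells/well in 384-well plates, given 50 nL of library stock by pin tool, and given a PRR agonist 1 h later. Plates were held at 37 °C, 5% CO2 for 20 hours, after which supernatant was read for IRF by QuantiLuc luminescence and for NF-κB by QuantiBlue absorbance at 620 nm. Reporter activity is expressed as fold change over wells that received agonist alone. A well was called cytotoxic when IncuCyte confluency fell below 70% of agonist controls in both mask sets.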

[2] = system: RAW-Dual; assay: NF-kB SEAP reporter activity, fold change vs agonist alone; higher = enhanced NF-kB activity
How it was run: as §1

[3] = system: RAW-Dual; assay: NF-kB SEAP reporter activity, fold change vs agonist alone; cytotoxicity flag (confluency mask): cytotoxic (confluency <70% of control); higher = enhanced NF-kB activity
How it was run: as §1

[4] = agonist: ODN 1826 (TLR9) 0.5 ug/mL
[5] = agonist: Pam2CSK4 (TLR2/6) 0.1 ug/mL
[6] = agonist: Pam3CSK4 (TLR2/1) 0.1 ug/mL
[7] = library stock concentration (final ~1000-fold dilution): 10 mM, cytotoxicity flag (confluency mask): not cytotoxic, agonist: Imiquimod (TLR7) […]
[8] = library stock concentration (final ~1000-fold dilution): 10 mM, cytotoxicity flag (confluency mask): not cytotoxic, agonist: MPLA (TLR4) […]
[9] = library stock concentration (final ~1000-fold dilution): 2 mM, cytotoxicity flag (confluency mask): not cytotoxic, agonist: Imiquimod (TLR7) […]
[10] = library stock concentration (final ~1000-fold dilution): 2 mM, cytotoxicity flag (confluency mask): not cytotoxic, agonist: MPLA (TLR4) […]

c1cncc(-c2c[nH]nn2)c1 (library stock concentration (final ~1000-fold dilution): 10 mM)
NF-kB SEAP reporter activity ([1]; agonist: LPS (TLR4) 0.1 ug/mL): 1.17 | NF-kB SEAP reporter activity [1, 4]: 0.863 | NF-kB SEAP reporter activity [1, 5]: 1.02 | NF-kB SEAP reporter activity [1, 6]: 1.05

c1cncc(-c2c[nH]nn2)c1
NF-kB SEAP reporter activity [2, 7]: 0.995 | NF-kB SEAP reporter activity [2, 8]: 0.972

CCCC1CC(C(=O)NC(C(C)Cl)C2OC(SC)C(O)C(O)C2O)N(C)C1.Cl (configuration not stated) (library stock concentration (final ~1000-fold dilution): 10 mM)
NF-kB SEAP reporter activity ([1]; agonist: LPS (TLR4) 0.1 ug/mL): 1.11 | NF-kB SEAP reporter activity [1, 4]: 1.04 | NF-kB SEAP reporter activity [1, 5]: 1.06 | NF-kB SEAP reporter activity [1, 6]: 1.08

CCCC1CC(C(=O)NC(C(C)Cl)C2OC(SC)C(O)C(O)C2O)N(C)C1.Cl (configuration not stated)
NF-kB SEAP reporter activity [2, 7]: 0.95 | NF-kB SEAP reporter activity [2, 8]: 1.06

CCCCCCCCCCCCCCCCCC[N+](C)(C)C
NF-kB SEAP reporter activity ([2]; library stock concentration (final ~1000-fold dilution): 10 mM, cytotoxicity flag (confluency mask): cytotoxic (confluency <70% of control), agonist: MPLA (TLR4) […]): 1.75

CCCCCCCCCCCCCCCCCC[N+](C)(C)C (library stock concentration (final ~1000-fold dilution): 10 mM)
NF-kB SEAP reporter activity ([3]; agonist: LPS (TLR4) 0.1 ug/mL): 0.996 | NF-kB SEAP reporter activity [3, 4]: 1.37 | NF-kB SEAP reporter activity [3, 5]: 0.699 | NF-kB SEAP reporter activity [3, 6]: 0.534

Cc1cccc(-c2nn3c(c2-c2ccnc4ccc(C(N)=O)cc24)CCC3)n1
NF-kB SEAP reporter activity [2, 7]: 1.13 | NF-kB SEAP reporter activity [2, 8]: 1.48

c1ccc(-c2n[nH]cc2-c2ccnc3ccccc23)nc1 (library stock concentration (final ~1000-fold dilution): 2 mM)
NF-kB SEAP reporter activity ([1]; agonist: LPS (TLR4) 0.1 ug/mL): 2.19 | NF-kB SEAP reporter activity [1, 4]: 1.01 | NF-kB SEAP reporter activity [1, 5]: 0.992 | NF-kB SEAP reporter activity [1, 6]: 0.919

Cc1cccc(-c2nn3c(c2-c2ccnc4ccc(C(N)=O)cc24)CCC3)n1 (library stock concentration (final ~1000-fold dilution): 10 mM)
NF-kB SEAP reporter activity ([1]; agonist: LPS (TLR4) 0.1 ug/mL): 1.59 | NF-kB SEAP reporter activity [1, 4]: 1.03 | NF-kB SEAP reporter activity [1, 5]: 1.05 | NF-kB SEAP reporter activity [1, 6]: 1.21

c1ccc(-c2nn3c(c2-c2ccnc4cc(OCCN5CCOCC5)ccc24)CCC3)nc1 (library stock concentration (final ~1000-fold dilution): 2 mM)
NF-kB SEAP reporter activity ([1]; agonist: LPS (TLR4) 0.1 ug/mL): 2.87 | NF-kB SEAP reporter activity [1, 4]: 1.07 | NF-kB SEAP reporter activity [1, 5]: 1.05 | NF-kB SEAP reporter activity [1, 6]: 1.01

c1ccc(-c2nn3c(c2-c2ccnc4cc(OCCN5CCOCC5)ccc24)CCC3)nc1
NF-kB SEAP reporter activity [2, 9]: 0.793 | NF-kB SEAP reporter activity [2, 10]: 1.27

c1ccc(-c2n[nH]cc2-c2ccnc3ccccc23)nc1
NF-kB SEAP reporter activity [2, 9]: 0.961 | NF-kB SEAP reporter activity [2, 10]: 1.15

Cc1cc(C)cc(Oc2ccc(CNC(=O)C(C)N)cc2C)c1 (configuration not stated) (library stock concentration (final ~1000-fold dilution): 10 mM)
NF-kB SEAP reporter activity ([1]; agonist: LPS (TLR4) 0.1 ug/mL): 1.3 | NF-kB SEAP reporter activity [1, 4]: 0.9 | NF-kB SEAP reporter activity [1, 5]: 0.484 | NF-kB SEAP reporter activity [1, 6]: 0.732

Cc1cc(C)cc(Oc2ccc(CNC(=O)C(C)N)cc2C)c1 (configuration not stated)
NF-kB SEAP reporter activity [2, 7]: 1.24 | NF-kB SEAP reporter activity [2, 8]: 1.3

CC(C)=CCC/C(C)=C/CC/C(C)=C/CC/C=C(\C)CC/C=C(\C)CCC=C(C)C
NF-kB SEAP reporter activity [2, 7]: 0.926 | NF-kB SEAP reporter activity [2, 8]: 1.01

CC(C)=CCC/C(C)=C/CC/C(C)=C/CC/C=C(\C)CC/C=C(\C)CCC=C(C)C (library stock concentration (final ~1000-fold dilution): 10 mM)
NF-kB SEAP reporter activity ([1]; agonist: LPS (TLR4) 0.1 ug/mL): 1.34 | NF-kB SEAP reporter activity [1, 4]: 1.09 | NF-kB SEAP reporter activity [1, 5]: 1.14 | NF-kB SEAP reporter activity [1, 6]: 1.12
